{"source": "PubChem BioAssay (NCATS)", "note": "Results filed as inconclusive are left out. Active and inactive are the calls of the source. Calls come from the whole dose curve."}
{"target": "Peroxisome proliferator-activated receptor delta (Homo sapiens) (UniProt Q03181)", "sequence (Q03181 whole entry, looked up)": "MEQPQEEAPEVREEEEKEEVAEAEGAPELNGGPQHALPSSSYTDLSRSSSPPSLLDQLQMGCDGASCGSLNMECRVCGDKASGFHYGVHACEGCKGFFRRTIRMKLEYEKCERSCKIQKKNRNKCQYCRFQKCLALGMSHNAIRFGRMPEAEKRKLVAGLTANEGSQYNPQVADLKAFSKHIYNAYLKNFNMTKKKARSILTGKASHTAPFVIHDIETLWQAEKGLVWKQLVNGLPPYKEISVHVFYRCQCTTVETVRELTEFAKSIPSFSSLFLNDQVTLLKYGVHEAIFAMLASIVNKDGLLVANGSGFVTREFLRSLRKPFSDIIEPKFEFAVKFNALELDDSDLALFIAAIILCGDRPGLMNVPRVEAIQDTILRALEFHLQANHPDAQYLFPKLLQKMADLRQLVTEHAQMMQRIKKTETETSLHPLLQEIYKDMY", "experiment": "qHTS assay for small molecule agonists of peroxisome proliferator-activated receptor delta signaling (AID 588534)", "conditions": "HEK293T PPARdelta-UAS-bla, beta-lactamase ratio, 18 h; series mostly up to 76.7 µM", "summary_of_the_method": "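Cells carrying a PPAR-delta beta-lactamase reporter were treated with compounds for 18 h at 37 °C in agonist mode. CCF4 fluorescence was read after 2 h; EC50 and efficacy from Hill fits.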"}
{"smiles": "O=C(Cl)c1cccc(C(=O)Cl)c1", "outcome": "inactive"}
{"smiles": "COCCOCCOCCO", "outcome": "inactive"}
{"smiles": "O=C(OCC1CCC2OC2C1)C1CCC2OC2C1", "note": "(stereo not given)", "outcome": "inactive"}
{"smiles": "ON=C1CCCCC1", "outcome": "inactive"}
{"smiles": "CCOC(=O)OCC", "outcome": "inactive"}
{"smiles": "Cc1ccc(C)c([N+](=O)[O-])c1", "outcome": "inactive"}
{"smiles": "CCCCCCCCCCCCCCCO", "outcome": "inactive"}
{"smiles": "C[C@H]1C[C@H]2[C@@H]3CCC4=CC(=O)C=C[C@]4(C)[C@@]3(F)[C@@H](O)C[C@]2(C)[C@@]1(O)C(=O)CO", "outcome": "inactive"}
{"smiles": "CC(=O)OC(C)(C)C1CC=C(C)CC1", "note": "(stereo not given)", "outcome": "inactive"}
{"smiles": "CCCCCCCC/C=C\\CCCCCCCC(=O)OC[C@@H](O)[C@H]1OC[C@H](O)[C@H]1O", "outcome": "inactive"}
{"smiles": "CO[Si](OC)(OC)c1ccccc1", "outcome": "inactive"}
{"smiles": "COC(=O)CS", "outcome": "inactive"}
{"smiles": "Cc1cccc(C)c1O", "outcome": "inactive"}
{"smiles": "Cc1ccccc1C(=O)O", "outcome": "inactive"}
{"smiles": "Nc1ccc2c(c1)C(=O)c1ccccc1C2=O", "outcome": "inactive"}
{"smiles": "Cc1cccc([N+](=O)[O-])c1C", "outcome": "inactive"}
{"smiles": "CO[Si](CCCNCCN)(OC)OC", "outcome": "inactive"}
{"smiles": "O=[N+]([O-])c1cccc(Cl)c1", "outcome": "inactive"}
{"smiles": "C=Cc1ccccn1", "outcome": "inactive"}
{"smiles": "Clc1cc(Cl)cc(Cl)c1", "outcome": "inactive"}
{"smiles": "ClCCCl", "outcome": "inactive"}
{"smiles": "O=c1[nH]c(=O)c2[nH]cnc2[nH]1", "outcome": "inactive"}
{"smiles": "CCCCC(CC)COC(=O)/C=C\\C(=O)OCC(CC)CCCC", "note": "(stereo not given)", "outcome": "inactive"}
{"smiles": "CC(=O)c1ccc([N+](=O)[O-])cc1", "outcome": "inactive"}
{"smiles": "Cc1cccc(Br)c1", "outcome": "inactive"}
{"smiles": "O=C(Cl)c1cc(Cl)cc(Cl)c1", "outcome": "inactive"}
{"smiles": "CC(C)COC(=O)COc1cc(Cl)c(Cl)cc1Cl", "outcome": "inactive"}
{"smiles": "C=CCCCCCCCCCC", "outcome": "inactive"}
{"smiles": "C[Si]1(C)O[Si](C)(C)O[Si](C)(C)O[Si](C)(C)O[Si](C)(C)O1", "outcome": "inactive"}
{"smiles": "O=C1CCCCCCCCCCC1", "outcome": "inactive"}
{"smiles": "CCNS(=O)(=O)c1ccc(C)cc1", "outcome": "inactive"}
{"smiles": "CC1CCC(C(C)C)C(O)C1", "note": "(stereo not given)", "outcome": "inactive"}
{"smiles": "CCCCCCCCC(=O)O", "outcome": "inactive"}
{"smiles": "CC1(C)CC(N)CC(C)(CN)C1", "note": "(stereo not given)", "outcome": "inactive"}
{"smiles": "O=C(O)CNC(=O)c1ccc(CO)o1", "outcome": "inactive"}
{"smiles": "CCOC(=O)C1=NN(c2ccc(Cl)cc2Cl)C(C)(C(=O)OCC)C1", "note": "(stereo not given)", "outcome": "inactive"}
{"smiles": "CC(=O)Nc1ccccc1C", "outcome": "inactive"}
{"smiles": "CCCCCCCCCCCCCCC1CO1", "note": "(stereo not given)", "outcome": "inactive"}
{"smiles": "O=C(O)/C=C/c1ccc(/C=C/C(=O)O)cc1", "outcome": "inactive"}
{"smiles": "O=Cc1ccc(Cl)c(Cl)c1", "outcome": "inactive"}
